Results as given in publication PMC7862700, “An all-to-all approach to the identification of sequence-specific readers for epigenetic DNA modifications on cytosine”.

Experiments:
Assay in all cases: DAPPL (digital affinity profiling via proximity ligation, sequencing); 10 mM Tris-HCl pH 7.5, 50 mM NaCl, 1 mM DTT, 4% glycerol, room temperature, 30 min; GST-TFs on glutathione beads, 16-mer random dsDNA library, 0.1% formaldehyde crosslink after washing; high values mean tight binding
[1] = target: T1, FLI1 (Homo sapiens, UniProt Q01543 1-452); conditions: protein: recombinant; tags: N-terminal GST; dsDNA, one strand shown
T1 sequence: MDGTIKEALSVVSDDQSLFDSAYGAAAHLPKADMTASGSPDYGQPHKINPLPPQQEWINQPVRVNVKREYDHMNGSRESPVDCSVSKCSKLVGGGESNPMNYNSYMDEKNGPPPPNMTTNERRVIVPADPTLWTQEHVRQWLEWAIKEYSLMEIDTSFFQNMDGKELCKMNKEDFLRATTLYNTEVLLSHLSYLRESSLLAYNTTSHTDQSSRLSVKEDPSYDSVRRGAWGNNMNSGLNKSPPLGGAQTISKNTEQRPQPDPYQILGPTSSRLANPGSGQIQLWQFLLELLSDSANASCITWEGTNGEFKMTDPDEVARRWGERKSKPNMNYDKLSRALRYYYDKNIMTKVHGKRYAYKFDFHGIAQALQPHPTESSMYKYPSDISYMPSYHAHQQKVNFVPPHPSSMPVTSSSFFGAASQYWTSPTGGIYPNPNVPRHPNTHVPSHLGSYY
Procedure, shortened: (§1)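 Binding signal is given per hexamer as its read frequency for a factor divided by its frequency in the tag-only sample. GST-fused human transcription factors were expressed in yeast, captured on glutathione beads, barcoded with DNA and pooled with that sample, then incubated with 200 nmole of a 16-mer random double-stranded DNA library in Tris/NaCl/DTT/glycerol buffer for 30 min at room temperature. The pools were then washed, crosslinked, proximity-ligated, amplified by PCR and sequenced on an Illumina NextSeq500.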

[2] = target: ELF1 (Homo sapiens, UniProt P32519 1-619); conditions: protein: recombinant; tags: N-terminal GST; dsDNA, one strand shown
Chain of ELF1 (P32519 whole entry): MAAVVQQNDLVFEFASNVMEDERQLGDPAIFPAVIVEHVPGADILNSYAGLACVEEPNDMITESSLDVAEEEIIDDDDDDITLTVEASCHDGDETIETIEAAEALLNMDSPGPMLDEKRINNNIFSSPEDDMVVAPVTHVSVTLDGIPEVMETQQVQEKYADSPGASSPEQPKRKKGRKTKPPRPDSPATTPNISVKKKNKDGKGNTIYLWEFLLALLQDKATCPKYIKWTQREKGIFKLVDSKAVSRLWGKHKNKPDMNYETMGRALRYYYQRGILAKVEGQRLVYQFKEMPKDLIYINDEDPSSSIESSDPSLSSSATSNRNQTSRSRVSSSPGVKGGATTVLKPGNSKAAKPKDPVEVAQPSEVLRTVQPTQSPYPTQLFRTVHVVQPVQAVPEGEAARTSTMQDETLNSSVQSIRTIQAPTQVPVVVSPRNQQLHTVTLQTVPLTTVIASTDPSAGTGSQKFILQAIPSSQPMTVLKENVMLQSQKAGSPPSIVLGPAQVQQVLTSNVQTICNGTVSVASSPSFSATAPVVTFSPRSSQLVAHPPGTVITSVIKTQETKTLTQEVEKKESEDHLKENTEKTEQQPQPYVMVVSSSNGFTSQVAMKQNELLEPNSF
Procedure, shortened: as §1

[3] = target: T2, EHF (Homo sapiens, UniProt Q9NZC4 1-300); conditions: protein: recombinant; tags: N-terminal GST; dsDNA, one strand shown
T2 sequence: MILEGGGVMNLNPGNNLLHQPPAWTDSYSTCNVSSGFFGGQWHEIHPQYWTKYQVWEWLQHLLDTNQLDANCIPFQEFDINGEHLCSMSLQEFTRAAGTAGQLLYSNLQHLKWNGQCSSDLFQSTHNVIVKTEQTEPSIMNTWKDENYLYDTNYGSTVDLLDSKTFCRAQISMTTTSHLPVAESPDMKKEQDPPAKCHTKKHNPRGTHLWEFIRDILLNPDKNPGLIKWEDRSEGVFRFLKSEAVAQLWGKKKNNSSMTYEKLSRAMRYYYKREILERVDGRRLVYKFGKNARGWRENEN
Procedure, shortened: as §1

[4] = target: SPIB (Homo sapiens, UniProt Q01892 1-262); conditions: protein: recombinant; tags: N-terminal GST; dsDNA, one strand shown
Chain of SPIB (Q01892 whole entry): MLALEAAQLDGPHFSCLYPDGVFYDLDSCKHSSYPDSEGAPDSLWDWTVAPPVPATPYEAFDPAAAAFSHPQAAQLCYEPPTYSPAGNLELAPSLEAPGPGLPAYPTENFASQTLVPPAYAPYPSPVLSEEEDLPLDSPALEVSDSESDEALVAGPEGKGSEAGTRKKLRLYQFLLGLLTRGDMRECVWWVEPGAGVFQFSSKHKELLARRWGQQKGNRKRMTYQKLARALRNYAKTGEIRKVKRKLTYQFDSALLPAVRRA
Procedure, shortened: as §1

[5] = target: T3, ELK3 (Homo sapiens, UniProt P41970 1-407); conditions: protein: recombinant; tags: N-terminal GST; dsDNA, one strand shown
T3 sequence: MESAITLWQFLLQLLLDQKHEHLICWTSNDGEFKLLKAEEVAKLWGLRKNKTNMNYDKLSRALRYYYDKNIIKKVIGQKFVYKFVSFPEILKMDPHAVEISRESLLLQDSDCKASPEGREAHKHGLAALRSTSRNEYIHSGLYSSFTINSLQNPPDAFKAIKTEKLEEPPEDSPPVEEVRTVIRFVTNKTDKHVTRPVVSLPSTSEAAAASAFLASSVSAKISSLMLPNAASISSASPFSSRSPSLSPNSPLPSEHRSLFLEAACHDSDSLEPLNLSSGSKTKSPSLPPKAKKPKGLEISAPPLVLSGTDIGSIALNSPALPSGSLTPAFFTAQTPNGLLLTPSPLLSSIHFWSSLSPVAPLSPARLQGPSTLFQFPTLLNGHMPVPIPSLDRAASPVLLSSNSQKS
Procedure, shortened: as §1

[6] = target: ETV5 (Homo sapiens, UniProt P41161 1-510); conditions: protein: recombinant; tags: N-terminal GST; dsDNA, one strand shown
Chain of ETV5 (P41161 whole entry): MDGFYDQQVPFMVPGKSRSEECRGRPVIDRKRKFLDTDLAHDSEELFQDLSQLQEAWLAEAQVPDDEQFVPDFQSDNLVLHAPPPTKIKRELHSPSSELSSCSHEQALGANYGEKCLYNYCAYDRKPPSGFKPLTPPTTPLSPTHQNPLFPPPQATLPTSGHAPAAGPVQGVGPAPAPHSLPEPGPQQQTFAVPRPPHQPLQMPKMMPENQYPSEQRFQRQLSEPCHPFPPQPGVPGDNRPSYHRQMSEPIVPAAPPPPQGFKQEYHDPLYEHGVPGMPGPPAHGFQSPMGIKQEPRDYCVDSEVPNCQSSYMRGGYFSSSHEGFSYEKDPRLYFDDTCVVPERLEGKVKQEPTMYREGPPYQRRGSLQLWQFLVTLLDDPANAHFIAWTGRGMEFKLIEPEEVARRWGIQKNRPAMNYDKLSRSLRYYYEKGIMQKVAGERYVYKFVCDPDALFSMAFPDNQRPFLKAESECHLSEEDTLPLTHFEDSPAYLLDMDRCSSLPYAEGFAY
Procedure, shortened: as §1

[7] = target: HSF1 (Homo sapiens, UniProt Q00613 1-529); conditions: protein: recombinant; tags: N-terminal GST; chain copies: 3; dsDNA, one strand shown
Chain of HSF1 (Q00613 whole entry): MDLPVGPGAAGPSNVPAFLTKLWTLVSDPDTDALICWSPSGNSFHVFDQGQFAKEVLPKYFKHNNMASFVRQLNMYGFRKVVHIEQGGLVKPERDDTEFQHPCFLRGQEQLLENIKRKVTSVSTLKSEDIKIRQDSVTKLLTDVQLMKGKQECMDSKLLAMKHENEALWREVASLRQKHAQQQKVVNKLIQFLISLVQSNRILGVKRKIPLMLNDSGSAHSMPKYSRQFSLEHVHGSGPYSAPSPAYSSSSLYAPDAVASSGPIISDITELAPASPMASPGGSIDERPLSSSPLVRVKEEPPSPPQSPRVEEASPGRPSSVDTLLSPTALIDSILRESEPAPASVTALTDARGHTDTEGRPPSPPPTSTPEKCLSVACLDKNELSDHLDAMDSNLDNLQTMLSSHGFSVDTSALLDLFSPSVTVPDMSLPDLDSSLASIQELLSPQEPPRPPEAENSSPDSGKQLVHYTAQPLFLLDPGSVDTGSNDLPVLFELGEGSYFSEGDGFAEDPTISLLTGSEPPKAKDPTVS
Procedure, shortened: as §1

[8] = target: T4, SPIC (Homo sapiens, UniProt Q8N5J4 1-248); conditions: protein: recombinant; tags: N-terminal GST; dsDNA, one strand shown
T4 sequence: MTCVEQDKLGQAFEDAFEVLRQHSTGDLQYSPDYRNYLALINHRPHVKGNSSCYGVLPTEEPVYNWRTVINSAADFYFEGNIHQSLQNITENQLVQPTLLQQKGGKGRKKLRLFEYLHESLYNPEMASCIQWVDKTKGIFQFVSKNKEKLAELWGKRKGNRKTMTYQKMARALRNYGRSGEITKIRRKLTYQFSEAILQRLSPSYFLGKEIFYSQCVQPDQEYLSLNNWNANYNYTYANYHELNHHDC
Procedure, shortened: as §1

[9] = target: T5, ELK4 (Homo sapiens, UniProt P28324-2 1-405); conditions: protein: recombinant; tags: N-terminal GST; dsDNA, one strand shown
T5 sequence: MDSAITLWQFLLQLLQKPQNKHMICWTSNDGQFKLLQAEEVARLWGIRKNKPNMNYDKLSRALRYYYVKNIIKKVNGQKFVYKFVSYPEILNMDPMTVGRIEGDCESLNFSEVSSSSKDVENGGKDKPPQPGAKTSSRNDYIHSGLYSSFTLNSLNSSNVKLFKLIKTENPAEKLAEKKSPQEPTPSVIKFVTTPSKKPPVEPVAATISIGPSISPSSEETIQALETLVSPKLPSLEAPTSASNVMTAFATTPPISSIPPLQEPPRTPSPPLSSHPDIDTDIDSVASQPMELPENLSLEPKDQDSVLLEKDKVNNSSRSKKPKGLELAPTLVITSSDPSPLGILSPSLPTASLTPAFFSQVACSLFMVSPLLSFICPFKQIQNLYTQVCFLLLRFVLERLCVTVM
Procedure, shortened: as §1

[10] = target: CRX (Homo sapiens, UniProt O43186 1-299); conditions: protein: recombinant; tags: N-terminal GST; dsDNA, one strand shown
Chain of CRX (O43186 whole entry): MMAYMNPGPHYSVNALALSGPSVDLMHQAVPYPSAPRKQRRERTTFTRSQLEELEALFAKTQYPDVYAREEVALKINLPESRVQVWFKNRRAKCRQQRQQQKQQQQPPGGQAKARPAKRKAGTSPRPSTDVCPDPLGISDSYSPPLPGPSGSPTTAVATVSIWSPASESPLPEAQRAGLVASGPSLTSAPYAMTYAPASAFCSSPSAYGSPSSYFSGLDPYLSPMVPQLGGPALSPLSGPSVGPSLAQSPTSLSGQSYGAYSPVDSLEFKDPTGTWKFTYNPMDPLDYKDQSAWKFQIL
Procedure, shortened: as §1

[11] = target: ETV1 (Homo sapiens, UniProt P50549 1-477); conditions: protein: recombinant; tags: N-terminal GST; dsDNA, one strand shown
Chain of ETV1 (P50549 whole entry): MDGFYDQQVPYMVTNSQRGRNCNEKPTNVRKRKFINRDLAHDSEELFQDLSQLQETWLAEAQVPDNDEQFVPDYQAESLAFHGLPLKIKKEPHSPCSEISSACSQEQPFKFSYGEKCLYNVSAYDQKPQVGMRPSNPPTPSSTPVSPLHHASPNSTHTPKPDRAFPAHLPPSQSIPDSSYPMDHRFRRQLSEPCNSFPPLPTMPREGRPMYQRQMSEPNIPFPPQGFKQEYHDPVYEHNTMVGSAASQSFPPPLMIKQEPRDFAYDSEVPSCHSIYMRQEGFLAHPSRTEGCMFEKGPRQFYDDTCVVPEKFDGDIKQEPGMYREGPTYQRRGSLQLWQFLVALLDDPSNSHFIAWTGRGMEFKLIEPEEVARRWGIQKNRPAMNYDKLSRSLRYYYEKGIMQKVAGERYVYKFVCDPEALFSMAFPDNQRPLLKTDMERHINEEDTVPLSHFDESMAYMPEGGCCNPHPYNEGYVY
Procedure, shortened: as §1

[12] = target: T6, ELK1 (Homo sapiens, UniProt P19419 1-428); conditions: protein: recombinant; tags: N-terminal GST; dsDNA, one strand shown
T6 sequence: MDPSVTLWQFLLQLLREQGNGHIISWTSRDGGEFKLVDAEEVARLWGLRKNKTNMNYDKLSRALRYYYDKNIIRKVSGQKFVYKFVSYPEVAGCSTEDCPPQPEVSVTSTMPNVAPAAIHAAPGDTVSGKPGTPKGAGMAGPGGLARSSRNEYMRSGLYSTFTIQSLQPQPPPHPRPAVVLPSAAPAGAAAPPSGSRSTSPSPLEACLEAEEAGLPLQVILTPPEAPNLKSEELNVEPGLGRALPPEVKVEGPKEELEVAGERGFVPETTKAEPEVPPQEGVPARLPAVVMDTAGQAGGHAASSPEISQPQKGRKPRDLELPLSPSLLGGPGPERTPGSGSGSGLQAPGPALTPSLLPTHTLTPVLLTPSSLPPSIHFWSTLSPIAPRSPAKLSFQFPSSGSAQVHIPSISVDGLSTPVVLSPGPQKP
Procedure, shortened: as §1

[13] = target: T7, GABPA (Homo sapiens, UniProt Q06546 1-454); conditions: protein: recombinant; tags: N-terminal GST; dsDNA, one strand shown
T7 sequence: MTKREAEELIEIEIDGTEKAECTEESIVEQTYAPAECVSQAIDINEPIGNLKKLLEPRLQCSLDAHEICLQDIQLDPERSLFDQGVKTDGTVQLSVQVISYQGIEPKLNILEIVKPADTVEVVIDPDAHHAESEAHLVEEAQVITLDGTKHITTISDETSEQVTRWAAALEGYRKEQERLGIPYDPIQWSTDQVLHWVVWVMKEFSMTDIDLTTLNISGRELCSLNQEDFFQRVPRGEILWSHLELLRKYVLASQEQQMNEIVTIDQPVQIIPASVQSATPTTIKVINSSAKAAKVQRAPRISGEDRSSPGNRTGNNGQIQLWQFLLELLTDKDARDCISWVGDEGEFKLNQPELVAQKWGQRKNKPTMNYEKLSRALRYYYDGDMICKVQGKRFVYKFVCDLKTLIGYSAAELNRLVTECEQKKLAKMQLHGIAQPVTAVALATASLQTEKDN
Procedure, shortened: as §1

[14] = target: T8, ERG (Homo sapiens, UniProt P11308 1-479); conditions: protein: recombinant; tags: N-terminal GST; dsDNA, one strand shown
T8 sequence: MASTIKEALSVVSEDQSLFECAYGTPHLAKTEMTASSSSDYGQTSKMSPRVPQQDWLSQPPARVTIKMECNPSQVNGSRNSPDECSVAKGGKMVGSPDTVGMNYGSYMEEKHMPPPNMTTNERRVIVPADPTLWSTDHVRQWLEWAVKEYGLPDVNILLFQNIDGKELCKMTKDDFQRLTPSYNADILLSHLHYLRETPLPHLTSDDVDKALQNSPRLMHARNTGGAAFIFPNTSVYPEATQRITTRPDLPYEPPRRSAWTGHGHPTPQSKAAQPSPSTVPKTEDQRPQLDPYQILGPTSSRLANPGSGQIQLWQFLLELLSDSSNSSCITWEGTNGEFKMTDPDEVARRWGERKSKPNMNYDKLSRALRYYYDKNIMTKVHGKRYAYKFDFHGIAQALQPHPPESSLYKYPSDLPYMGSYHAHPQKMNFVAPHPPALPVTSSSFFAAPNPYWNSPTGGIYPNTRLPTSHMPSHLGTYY
Procedure, shortened: as §1

[15] = target: SPI1 (Homo sapiens, UniProt P17947 1-270); conditions: protein: recombinant; tags: N-terminal GST; dsDNA, one strand shown
Procedure, shortened: as §1

[16] = target: ELF4 (Homo sapiens, UniProt Q99607 1-663); conditions: protein: recombinant; tags: N-terminal GST; dsDNA, one strand shown
Chain of ELF4 (Q99607 whole entry): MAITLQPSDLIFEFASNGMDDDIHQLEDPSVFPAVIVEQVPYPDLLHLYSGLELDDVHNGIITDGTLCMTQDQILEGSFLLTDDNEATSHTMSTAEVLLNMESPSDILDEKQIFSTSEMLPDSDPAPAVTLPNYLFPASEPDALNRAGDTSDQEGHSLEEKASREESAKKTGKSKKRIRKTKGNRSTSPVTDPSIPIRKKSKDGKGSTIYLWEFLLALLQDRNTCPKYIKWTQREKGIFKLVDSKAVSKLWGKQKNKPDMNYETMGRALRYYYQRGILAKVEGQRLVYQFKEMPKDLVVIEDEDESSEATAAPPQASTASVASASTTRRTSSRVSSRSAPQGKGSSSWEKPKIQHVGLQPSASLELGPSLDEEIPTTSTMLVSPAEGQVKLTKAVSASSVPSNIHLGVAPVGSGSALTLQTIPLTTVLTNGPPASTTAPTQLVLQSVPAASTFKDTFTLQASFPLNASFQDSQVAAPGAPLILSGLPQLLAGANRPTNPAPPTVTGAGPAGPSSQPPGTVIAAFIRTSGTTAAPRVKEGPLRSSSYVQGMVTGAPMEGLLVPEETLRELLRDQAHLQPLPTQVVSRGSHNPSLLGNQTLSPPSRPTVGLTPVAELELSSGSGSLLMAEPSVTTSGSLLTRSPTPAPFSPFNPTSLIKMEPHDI
Procedure, shortened: as §1

[17] = target: T9, ELF3 (Homo sapiens, UniProt P78545 1-371); conditions: protein: recombinant; tags: N-terminal GST; dsDNA, one strand shown
T9 sequence: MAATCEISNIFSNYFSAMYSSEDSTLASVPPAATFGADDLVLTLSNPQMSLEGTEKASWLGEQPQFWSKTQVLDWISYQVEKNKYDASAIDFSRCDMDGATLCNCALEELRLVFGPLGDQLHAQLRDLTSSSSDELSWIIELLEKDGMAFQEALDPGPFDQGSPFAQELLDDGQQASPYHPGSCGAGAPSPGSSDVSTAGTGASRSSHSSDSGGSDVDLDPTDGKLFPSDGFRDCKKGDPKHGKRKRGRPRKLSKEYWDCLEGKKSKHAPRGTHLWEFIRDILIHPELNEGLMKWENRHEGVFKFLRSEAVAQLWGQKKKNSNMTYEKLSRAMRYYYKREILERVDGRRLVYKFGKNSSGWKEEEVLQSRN
Procedure, shortened: as §1

Sequence | binding signal [1] | binding signal [2] | binding signal [3] | binding signal [4] | binding signal [5] | binding signal [6] | binding signal [7] | binding signal [8] | binding signal [9] | binding signal [10] | binding signal [11] | binding signal [12] | binding signal [13] | binding signal [14] | binding signal [15] | binding signal [16] | binding signal [17]
TCATCG | 1.12 fold enrichment (6-mer frequency, TF over GST control) | 1.01 fold enrichment (6-mer frequency, TF over GST control) | 1.05 fold enrichment (6-mer frequency, TF over GST control) | 1.13 fold enrichment (6-mer frequency, TF over GST control) | 1.02 fold enrichment (6-mer frequency, TF over GST control) | 1 fold enrichment (6-mer frequency, TF over GST control) | 1.12 fold enrichment (6-mer frequency, TF over GST control) | 1.05 fold enrichment (6-mer frequency, TF over GST control) | 1.05 fold enrichment (6-mer frequency, TF over GST control) | 1.05 fold enrichment (6-mer frequency, TF over GST control) | 1.03 fold enrichment (6-mer frequency, TF over GST control) | – | – | – | – | – | –
CAAGAA | 1.03 fold enrichment (6-mer frequency, TF over GST control) | 1.03 fold enrichment (6-mer frequency, TF over GST control) | 1.04 fold enrichment (6-mer frequency, TF over GST control) | – | 1.06 fold enrichment (6-mer frequency, TF over GST control) | 1.09 fold enrichment (6-mer frequency, TF over GST control) | 1.51 fold enrichment (6-mer frequency, TF over GST control) | 1.09 fold enrichment (6-mer frequency, TF over GST control) | – | 1.08 fold enrichment (6-mer frequency, TF over GST control) | 1.05 fold enrichment (6-mer frequency, TF over GST control) | 1.11 fold enrichment (6-mer frequency, TF over GST control) | 1.02 fold enrichment (6-mer frequency, TF over GST control) | 1.11 fold enrichment (6-mer frequency, TF over GST control) | 1.06 fold enrichment (6-mer frequency, TF over GST control) | 1.06 fold enrichment (6-mer frequency, TF over GST control) | 1.11 fold enrichment (6-mer frequency, TF over GST control)
